MITF primary: blocks human microphthalmia-associated transcription factor. 0.91% of 650,000 active. inhibition, % at 2.6 µM. AID 1259374. AlphaScreen MITF homodimerization, bead proximity signal. O75030; in the data active means inhibition above about 50%;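 further: 0% = vehicle wells with protein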
FBW7 act: human FBW7 E3 ligase activation, primary screen; Q969H0; AlphaScreen FBW7–phospho-cyclin E peptide binding, activator screen; normalized activity (activation), % at 26.1 µM; 0.13% of 650,000 active; AID 1259310; in the data active means normalized activity above about 1.9%;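 further: purified mutant Fbw7 with reduced substrate affinity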
GPR151 ag: activators of human GPR151 | 1% of 650,000 active | PathHunter beta-arrestin GPR151 cells, luminescence | activation, % at 11.2 µM | Q8TDV0; in the data active means activation above about 4.9%;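 further: 0% = median of compound wells and 100% = cells with positive control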
Target sequence (Q8TDV0 whole entry, looked up): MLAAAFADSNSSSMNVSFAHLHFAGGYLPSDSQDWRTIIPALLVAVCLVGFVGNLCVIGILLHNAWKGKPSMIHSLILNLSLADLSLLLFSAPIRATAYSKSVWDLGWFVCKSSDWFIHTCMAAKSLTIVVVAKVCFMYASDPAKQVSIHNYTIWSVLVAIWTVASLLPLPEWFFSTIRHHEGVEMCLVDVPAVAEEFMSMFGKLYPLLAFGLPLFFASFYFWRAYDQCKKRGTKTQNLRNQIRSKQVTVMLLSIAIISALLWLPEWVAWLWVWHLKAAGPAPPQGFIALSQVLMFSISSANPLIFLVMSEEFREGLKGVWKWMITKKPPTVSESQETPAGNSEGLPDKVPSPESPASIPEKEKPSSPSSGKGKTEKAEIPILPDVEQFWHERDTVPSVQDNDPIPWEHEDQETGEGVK
TEAD-YAP inh: TEAD-YAP interaction inhibition | HEK-TIYL cells, TEAD-Gal4/YAP UAS-luciferase luminescence | 1.4% of 640,000 active | inhibition, % at 9.12 µM; in the data active means inhibition above about 32%;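 further: 0% = median of test compound wells and 100% = reference inhibitor wells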
* = called active by the depositor; ! = a repeat was not active. A selection: hits, their analogues and other compounds. The true share with any hit is near 3.5%.

How did Cc1cc(C)c(NC(=O)CN2CCC(NC(=O)C3CCCCC3)CC2)c(C)c1 do in these assays?
MITF primary: 1; FBW7 act: 0; GPR151 ag: -1; TEAD-YAP inh: 4

How did COc1cccc(/C=C(/C#N)c2nc(C3CC3)cs2)c1 do in these assays?
MITF primary: -1; FBW7 act: 3.5*; GPR151 ag: -1; TEAD-YAP inh: -56

What do the screens show for `CCc1ccc(N(CC(=O)NCCc2ccc(OC)c(OC)c2)S(C)(=O)=O)cc1`?
MITF primary: 10; FBW7 act: 0; GPR151 ag: 2; TEAD-YAP inh: 7

What do the screens show for `COc1cccc(-n2cc(C(=O)Nc3nccs3)c3ccccc3c2=O)c1`?
MITF primary: -6; FBW7 act: 0; GPR151 ag: 1; TEAD-YAP inh: 43*

What do the screens show for `Cc1ccc(-c2c[n+]3c(n2-c2ccc(C)cc2)CCCCC3)cc1`?
MITF primary: 14; FBW7 act: 0; GPR151 ag: 4; TEAD-YAP inh: 85*

How did CCOC(=O)CSc1nc2c(c(=O)n1-c1ccccc1C)C1(CCCC1)Cc1ccccc1-2 do in these assays?
MITF primary: 8; FBW7 act: 0; GPR151 ag: 2; TEAD-YAP inh: 0

What do the screens show for `COc1cncc(-c2cnc(Nc3cccc(N(C)C)c3)c3nccn23)c1`?
MITF primary: 3; FBW7 act: 0; GPR151 ag: 1; TEAD-YAP inh: -9

How did COC(=O)c1ccc(S(=O)(=O)N(CCO)Cc2cc3ccc(C)c(C)c3[nH]c2=O)cc1 do in these assays?
MITF primary: 8; FBW7 act: 0; GPR151 ag: 0; TEAD-YAP inh: -20

What do the screens show for `COc1ccc2c(Cn3cnc4cc([N+](=O)[O-])ccc4c3=O)cc(=O)oc2c1`?
MITF primary: 0; FBW7 act: 0; GPR151 ag: 0; TEAD-YAP inh: 64*

What do the screens show for `Cc1ccc(S(=O)(=O)N2CCCCC2C(=O)N2CCN(C(c3ccccc3)c3ccccc3)CC2)cc1` (centres undefined)?
MITF primary: 0; FBW7 act: 0; GPR151 ag: 1; TEAD-YAP inh: -3

What do the screens show for `COc1cc(CNc2nccn3c(-c4ccsc4)cnc23)cc(OC)c1OC`?
MITF primary: 13; FBW7 act: 0; GPR151 ag: 1; TEAD-YAP inh: -4

How did COc1ccc(C2CC(=O)C3=C(C2)NC(C)=C(C(=O)OC(C)C)C3c2ccc(F)cc2)cc1OC (centres undefined) do in these assays?
MITF primary: -14; FBW7 act: 0; GPR151 ag: 0; TEAD-YAP inh: 42*

What do the screens show for `O=C(COc1ccc2ccccc2c1)NCc1ccco1`?
MITF primary: 4; FBW7 act: 0; GPR151 ag: 2; TEAD-YAP inh: -44

Results for O=S(=O)(c1ccc(Cl)cc1)N1CCN(C2CCN(Cc3ccccc3)CC2)CC1 ?
MITF primary: 2; FBW7 act: 0; GPR151 ag: -1; TEAD-YAP inh: -5

Results for COc1ccc(C2NC(C(=O)O)Cc3c2[nH]c2ccccc32)cc1O (centres undefined) ?
MITF primary: 15; FBW7 act: 0; GPR151 ag: 0; TEAD-YAP inh: 7

What do the screens show for `CC(=O)Nc1cccc(-c2nc(-c3ccccc3)nc3ccccc23)c1`?
MITF primary: 15; FBW7 act: 1.9*; GPR151 ag: 1; TEAD-YAP inh: 5

What do the screens show for `COc1ccc(N2C(N)=C(C#N)C(c3ccc(F)cc3)C3=C2CCCC3=O)cc1` (centres undefined)?
MITF primary: 6; FBW7 act: 0; GPR151 ag: -2; TEAD-YAP inh: 51*

How did Cc1ccc2sc(-c3ccc(NC(=O)/C=C/C(=O)O)cc3)nc2c1 do in these assays?
MITF primary: 10; FBW7 act: 1; GPR151 ag: -4; TEAD-YAP inh: 92*

How did CCc1ccc2c(c1)NC(=O)C2(C)Cc1cccc(C(=O)OC)c1 (centres undefined) do in these assays?
MITF primary: 2; FBW7 act: 0; GPR151 ag: 1; TEAD-YAP inh: 44*

Results for Cc1ccc([N+](=O)[O-])cc1S(=O)(=O)Nc1cc(SCC(=O)O)c(O)c2ccccc12 ?
MITF primary: 65*; FBW7 act: -1; GPR151 ag: 0; TEAD-YAP inh: -3

Results for CCN(C(=O)c1coc(=O)c2ccccc12)c1cccc(Cl)c1 ?
MITF primary: 6; FBW7 act: 0; GPR151 ag: 0; TEAD-YAP inh: 39*

Compound activity (PubChem BioAssay)
